Hits are enriched below; roughly 5.9% of the tested compounds scored in any of these assays.
RORg inh = qHTS for inhibitors of ROR gamma transcriptional activity | AID 2551, 2010 | Potency, µM (series often up to 53.6 µM), without a hit: at the top dose activity change, negative = inhibition, hits mostly inhibitors | Drosophila S2 Gal4-RORgamma UAS-luciferase reporter, 20 h | actives 5.4% (n = 310,000); further: potency means the concentration at half of the fitted maximal effect; nearly all actives have a fitted effect of over 60% in size
Target sequence (P51450 whole entry, looked up, the tested form may be a part): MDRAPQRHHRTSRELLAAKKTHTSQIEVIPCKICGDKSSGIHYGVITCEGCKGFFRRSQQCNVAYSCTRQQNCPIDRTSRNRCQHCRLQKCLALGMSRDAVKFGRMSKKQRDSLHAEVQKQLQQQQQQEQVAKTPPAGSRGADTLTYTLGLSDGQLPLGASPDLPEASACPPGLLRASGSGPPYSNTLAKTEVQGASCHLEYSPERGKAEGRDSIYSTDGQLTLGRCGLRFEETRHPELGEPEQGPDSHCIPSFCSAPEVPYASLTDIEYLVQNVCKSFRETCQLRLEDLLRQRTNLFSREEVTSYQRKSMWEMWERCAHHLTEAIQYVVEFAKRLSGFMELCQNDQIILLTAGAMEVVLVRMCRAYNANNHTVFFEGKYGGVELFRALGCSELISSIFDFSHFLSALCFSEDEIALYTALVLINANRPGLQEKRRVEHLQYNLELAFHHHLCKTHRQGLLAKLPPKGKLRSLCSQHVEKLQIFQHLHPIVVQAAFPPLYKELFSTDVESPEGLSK
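In this cell-based reporter format, copper sulfate (700 uM final) drives Gal4–ROR gamma fusion expression from a metallothionein promoter in Drosophila Schneider cells; compounds preincubated 1 hr, reporter read after 20 hr at ambient temperature.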
rTrxR1 inhibitor = qHTS Assay for Inhibitors of Mammalian Selenoprotein Thioredoxin Reductase 1 (TrxR1): qHTS; Potency, µM (doses to about 114 µM), inactives show at the highest dose activity change, negative = inhibition, actives largely listed as inhibitors; Thioredoxin reductase 1, cytoplasmic (Rattus norvegicus), O89049; actives 1% (n = 390,000); recombinant rTrxR1, NADPH fluorescence consumption, selenite substrate; further: potency means the concentration at half of the fitted maximal effect; nearly all actives have a fitted effect of over 65% in size
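Rat TrxR1 (90 nM in the dispensed reagent) was pre-reduced with 400 uM NADPH for 5 min at room temperature, then incubated with compound for 15 min. After 400 uM selenite was added, NADPH fluorescence (Ex 340/Em 450 nm) was followed for 8 min.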
Coupling enz = qHTS Assay for Inhibitors of Fructose-1,6-bisphosphate Aldolase from Giardia Lamblia: Coupling assay counterscreen; activity change, negative = inhibition, % at 58.2 µM, hits read low; actives 0.67% (n = 290,000); AID 2472, 2010; coupling enzyme system counterscreen, AmpLite Red fluorescence; in the data active means activity change below about -30%
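Coupling enzymes only (glyceraldehyde-3-phosphate) + compound, at 57.5 uM final, 10 min RT; add substrate/coupling/AmpLite Red mix, 20 min RT; fluorescence ex 525/em 598 nm. Actives flag coupling-system interference.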
TrxR1 substrate = qHTS Assay for Substrates of Mammalian Selenoprotein Thioredoxin Reductase 1 (TrxR1): qHTS; Thioredoxin reductase 1, cytoplasmic (Rattus norvegicus), O89049; purified TrxR1 substrate turnover, NADPH consumption readout; Potency, µM (titrated, usually from 114 µM), for the others: at the top dose activity change, negative = substrate turnover; actives 0.01% (n = 390,000); AID 588456, 2011; further: potency means the concentration at half of the fitted maximal effect; nearly all actives have a fitted effect of over 50% in size
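Rat TrxR1, dispensed at 90 nM, was prereduced with 400 uM NADPH (final) for 5 min at ~22 deg C, then incubated with compound 15 min before 400 uM selenite. A first-read NADPH fluorescence drop versus no-compound background flagged substrates.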
GALK inhibitor = qHTS Assay for Inhibitors of Human Galactokinase (GALK); Potency, µM (doses to about 57.5 µM), for the others: top-dose activity change, negative = inhibition, hits mostly inhibitors; AID 1868, 2009; P51570; Purified GALK, Kinase-Glo residual ATP luminescence; actives 0.007% (n = 270,000); further: potency means the concentration at half of the fitted maximal effect
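Luminescence from leftover ATP (Ultra-Glo luciferase/luciferin) served as read-out after a 1 h room-temperature reaction of 5 nM GALK with 35 uM ATP and 100 uM galactose.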
VP16 counter = VP16 counterscreen qHTS for inhibitors of ROR gamma transcriptional activity; Drosophila S2 Gal4-VP16 UAS-luciferase, luminescence, 20 h; Potency, µM (doses to about 53.6 µM), for inactives: at the highest dose activity, negative = inhibition, hits mostly inhibitors; actives 3.5% (n = 310,000); AID 2546, 2010;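 further: Gal4-VP16 expression switched on by copper sulfate through the metallothionein promoter; potency means the concentration at half of the fitted maximal effect; nearly all actives have a fitted effect of over 50% in size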
* marks the source's active call; other numbers are inactive results; ? = inconclusive; . = no result given; [ ] = remark or other dose. Unless noted, the call rests on the fitted dose curve; in most records, active means well fitted curve in the direction sought with a large enough effect; inconclusive means small, poorly fitted or top-dose-only effect, or another doubt; inactive means no such curve, though single readings can be large; an effect the other way counts as inactive or inconclusive. On the % scale 0 is the no-effect control and ±100 the full control effect.

SMILES | RORg inh | rTrxR1 inhibitor | Coupling enz | TrxR1 substrate | GALK inhibitor | VP16 counter
COc1cc(-c2noc(C)c2C(=O)NCCCN2CCCC2=O)cc(OC)c1OC | . | 15.7% | . | 2.6% | . | .
Cc1ccc(-c2ccc(S(=O)(=O)NCc3ccco3)cc2)cc1 | 13.5% | 11.9% | -3.4 | 6.4% | 2.8% | 2.3%
C/C(CC(=O)NCc1ccc(F)cc1)=N\NC(N)=S | 12.6µM* | 6.0%[57.1 µM] | 1.1 | 5.3%[57.1 µM] | 7.0% | -25.0%
Cc1ccc(N=Nc2c(O)n(CN3CCOCC3)c3ccccc23)cc1 | 22.7% | -47.9% | 0.0 | -10.3% | -3.1% | -7.8%
Cc1ccccc1NC(=S)NC(=O)/C=C/c1ccco1 | ? | 15.8µM* | 0.4 | 4.8% | 5.0% | 12.6µM*
CCOC(=O)Cn1cc(/C=C/[N+](=O)[O-])c2ccccc21 | ? | ? | -8.2 | -8.7% | 4.3% | 12.6µM*
Oc1ccc2ccccc2c1/C=C/c1ccc2c(Br)cc(Br)c(O)c2n1 | . | 18.7%[11.4 µM] | . | 14.8%[57.1 µM] | . | .
COC(=O)/C=C\c1cc(O)ccc1O | 14.1µM* | . | -7.8 | . | . | 11.2µM*
C=CCOc1cccc(/C=C2\C(=O)N(Cc3ccc(C)cc3)C(C)=C2C(=O)OC)c1 | 1.7% | -13.7% | -6.5 | -6.4% | 0.7% | ?
N/C(=N\OC(=O)COc1ccc(Br)cc1Cl)c1ccncc1 | -2.7% | 2.9% | 1.8 | -6.8% | -1.7% | -4.1%
COC(=O)C(NC(=O)COc1ccccc1)(Nc1nc2c(s1)CCCC2)C(F)(F)F (stereo unspecified) | ? | 31.6µM* | -8.8 | -7.3% | -3.1% | 20µM*
O=c1/c(=C\c2cccnc2)sc2nc3ccccc3n12 | 34.0% | -10.1% | 2.4 | -8.0% | 0.1% | 21.7%
Cc1[nH]c2ccccc2c1C(=O)/C=C\c1ccccc1Cl | 12.6µM* | -6.8% | -5.2 | -9.2% | -3.1% | -2.6%
CC(Oc1ccccc1)C(=O)N1CCC2(CC1)Oc1ccc(F)cc1C(=O)C21CC(c2cccnc2)=NO1 (stereo unspecified) | . | 18.2% | . | 5.0% | . | .
COc1ccc(C(=O)N/N=C/c2c[nH]c3ccccc23)cc1 | -0.5% | 3.6%[57.1 µM] | 3.1 | -10.3% | -6.0% | 3.4%
COc1cc(OC)cc(C(=O)NCc2cc(C)nc3ccccc23)c1 | 4.2% | -6.8% | 2.7 | -8.7% | -2.7% | 16.7%[10 µM]
O=C(N/N=C/c1ccccc1O)c1cccc(C(F)(F)F)c1 | 1µM* | -5.0% | -0.2 | -4.8% | -0.9% | 2µM*
Cc1ccc(CNC(=O)c2ccc(Nc3nc4ccccc4n4nnnc34)cc2)cc1 | . | 10.8% | . | 21.0% | . | .
CCCN(C(=O)c1cc(-c2ccco2)nc2ccccc12)c1c(N)n(Cc2ccccc2)c(=O)[nH]c1=O | . | 28.2µM* | . | 2.3% | . | .
Fc1cccc(/C=N/n2c(C3CCCCC3)n[nH]c2=S)c1 | 3.98µM* | 8.5% | -0.4 | -0.1% | -1.2% | 8.91µM*
CCCSC(=S)c1c(C)[nH]n(-c2ccccc2)c1=O | 0.316µM* | -25.3% | -11.8 | -15.6% | 5.3% | 0.794µM*
